Test in all cases: pooled miR-30 sensor sort-seq; sequence = guide strand
Common to all, as to settings: shRNA

Assay [1] addresses EPHX1.
The target of assay [2] is EPHX2.
For assay [3], the target named is ETFB.
Assay [4] deals with FAM162A.
Assay [5] addresses FAM178A.
Assay [6] deals with FAM22F.
Assay [7] deals with FAM73A.
Assay [8] concerns the target FAN1.
Assay [9] has as its target FBXL3.
Assay [10] addresses FCF1.
For assay [11], the target named is FGF23.
The target in assay [12] is FIZ1.
Assay [13] has as its target FNBP1L.
Assay [14] deals with FPGS.
Assay [15] addresses FXN.
Assay [16] addresses FUT7.
The target in assay [17] is FTL.
Further: reference of the scale not given here.

For ATCAGCTTGTAAAAGATCCTGG, the sensor-assay potency score (higher = more potent) in assay [1] is -0.191.

As for TTAGAGGACCTCTGAAACCAGA, in assay [2], the sensor-assay potency score (higher = more potent) was -0.75. Still for that read-out and setting: the result for TTTGATACTCTCCAAAGGGGAC reads -0.915. TCCAAGAATACCAACTCTCGGG came in with a sensor-assay potency score (higher = more potent) in assay [2] of -1.01. Sequence TTCAATCTTAGTCTTGAAGTGA showed a sensor-assay potency score (higher = more potent) in [1] of -0.0669. The sequence TATCAGGAAGTCAAAGTGCATC registered a sensor-assay potency score (higher = more potent) in assay [2] of -1.33. Sequence TCAATCTTAGTCTTGAAGTGAG returned a sensor-assay potency score (higher = more potent) in assay [1] of -0.441. TTTCTGGAAAGCATCATTCAGA displayed a sensor-assay potency score (higher = more potent) in assay [2] of -0.533. In turn, TCTCCTTGTAGAAGCGCTGGGA showed a sensor-assay potency score (higher = more potent) in [1] of -0.317. With TTGGATTGCAAGAGGTCGGCAG, in [2], the sensor-assay potency score (higher = more potent) is -0.532. The sequence TTCTCCTTGTAGAAGCGCTGGG came in with a sensor-assay potency score (higher = more potent) in assay [1] of -0.596. TTGGCTTTCATGATGTTGGGCA: in assay [3], the sensor-assay potency score (higher = more potent) amounted to 0.503. Same read-out and setting: to TTGGGCAGCGTGGCGTAGCGGG belongs -1.13.

Consider TTCACTCGCATCTTGTTCTTTG, for which the sensor-assay potency score (higher = more potent) in [4] is -0.205. Sequence ATAGCTGATCTTCACTCGCATC came in with a sensor-assay potency score (higher = more potent) in assay [4] of -1.3.

Sequence TAGACAATCTACTTCCTCCATA came in with a sensor-assay potency score (higher = more potent) in [5] of -0.597. Sequence TTTGGTATCATAGATTCTCTTG yielded a sensor-assay potency score (higher = more potent) in assay [5] of -0.0968. For AAGGACTTGAGTCCAACCTGGC, the sensor-assay potency score (higher = more potent) in assay [6] was -0.389. The same measure, in the same setting: the result for TTTCTGAGCAGATGGAGACTGA reads -0.731. TTTAATATCATCTTCATCTGCT had a sensor-assay potency score (higher = more potent) in [7] of 0.76. In turn, TAGACAACTACTTGTATGCCTC came in with a sensor-assay potency score (higher = more potent) in [7] of -0.255. Take TTGCTGATTGATAAGCTTCTAC: the sensor-assay potency score (higher = more potent) in [8] is -0.452.

Sequence TACTTGGAGAATAATGTCCTGA registered a sensor-assay potency score (higher = more potent) in assay [9] of 0.112. On the same count and under the same terms, to TTGCTTGAAATTAAGGTGCTAT belongs 0.353. TTCAGCCATTACACAATCGGTT gave a sensor-assay potency score (higher = more potent) in assay [10] of -0.926. Regarding TCTGATCTGATCATCAGGGCAC, the sensor-assay potency score (higher = more potent) in assay [11] turned out to be 0.338. The sequence AACAGCTTCTCGCACTCGGAGC displayed a sensor-assay potency score (higher = more potent) in assay [12] of -1.76. TAATGTAGAGAACTTCACCTTC had a sensor-assay potency score (higher = more potent) in assay [13] of -0.0833. In turn, TCTTCGTCCAGGTGGTTCCAGT gave a sensor-assay potency score (higher = more potent) in assay [14] of -0.895. In [15], ATTCATCAAATAGACACTCTGC displayed a sensor-assay potency score (higher = more potent) of 0.393. On to TAACGCTTAGGTCCACTGGATG, for which the sensor-assay potency score (higher = more potent) in assay [15] is -1.46. As for TCAAAGGACAGGTAGAAGCGGT, the sensor-assay potency score (higher = more potent) in assay [16] turned out to be 0.117.

The sequence TTTTGACATTCCAAATCTGGTT returned a sensor-assay potency score (higher = more potent) in assay [15] of -0.929.

Turning to ATCAAATAGACACTCTGCTTTT, the sensor-assay potency score (higher = more potent) in assay [15] was -1.04. On to TCCTCATAGACTTGGCTGCGGG, for which the sensor-assay potency score (higher = more potent) in assay [16] is -1.76.

In turn, TTGTTTGGCGTCTGCTTGTTGA displayed a sensor-assay potency score (higher = more potent) in assay [15] of -0.937. As for TCTGCTAGTCTTTCATAGGTGG, the sensor-assay potency score (higher = more potent) in assay [15] was found to be 0.437.

For TAGGGCACAAAGATGTCCGAGT, in [16], the sensor-assay potency score (higher = more potent) was -0.24. With TGCTTGTTGATCACATAGGTTC, the sensor-assay potency score (higher = more potent) in assay [15] is -0.833.

For TATCGGCTCTCATTCATGCCAG, the sensor-assay potency score (higher = more potent) in [16] is -0.795.

In turn, AAGATGTCCGAGTCGCGCCGGT showed a sensor-assay potency score (higher = more potent) in assay [16] of -0.72.

TGTCGCTGGGCAGCTCTGGGGG yielded a sensor-assay potency score (higher = more potent) in assay [16] of -1.3. TAAGGCTTTAGTGAGCTCTGCG displayed a sensor-assay potency score (higher = more potent) in assay [15] of 0.283. As to TTCTCCGTAATGTAGTCGCGGT, the sensor-assay potency score (higher = more potent) in assay [16] is -0.562.

The sequence TTGACAGTTAAGACACCACTCC gave a sensor-assay potency score (higher = more potent) in assay [15] of -0.462. For TTGGTATCGGCTCTCATTCATG, the sensor-assay potency score (higher = more potent) in assay [16] was -1.57.

On to TTCTCCTCGGCCAATTCGCGGA, for which, in assay [17], the sensor-assay potency score (higher = more potent) was -1.13.

TCTCCGTAATGTAGTCGCGGTG: the sensor-assay potency score (higher = more potent) in assay [16] was -1.48.

In assay [16], TCGGTGAACAGTCGCACGCGGA returned a sensor-assay potency score (higher = more potent) of -1.48.

In turn, TTAAAAATCAGAACTTGGGGGC returned a sensor-assay potency score (higher = more potent) in [15] of 0.521. TAATGTAGTCGCGGTGCTGAGA had a sensor-assay potency score (higher = more potent) in assay [16] of -0.815.

In the case of ATAGGGCACAAAGATGTCCGAG, the sensor-assay potency score (higher = more potent) in assay [16] is -0.929.

In assay [16], AAAGTCATCCACATGCACGAAG showed a sensor-assay potency score (higher = more potent) of -0.891.

For the sequence TTGAAGATGCCTCGGAGGTGGC, the sensor-assay potency score (higher = more potent) in assay [16] was -0.867. AACAGTCGCACGCGGAGCCTGT came in with a sensor-assay potency score (higher = more potent) in assay [16] of -1.06.

With TCACAGATGGCACAGAAACGTT, the sensor-assay potency score (higher = more potent) in assay [16] is -1.59. TCATCCACATGCACGAAGGCGT came in with a sensor-assay potency score (higher = more potent) in assay [16] of -0.506. Still for that read-out and setting: to AAAGATGTCCGAGTCGCGCCGG belongs -0.517. In assay [15], TTTTTGACATTCCAAATCTGGT came in with a sensor-assay potency score (higher = more potent) of -1.15. Take TCAAGGTCCTCATAGACTTGGC: the sensor-assay potency score (higher = more potent) in [16] is -0.439.
